Laboratory results published in PubChem BioAssay (NCATS).
Records with an inconclusive call do not appear. Active and inactive are the calls of the source. Calls come from the whole dose curve; as a rule, active = well fitted inhibition curve with a large enough effect; inconclusive = small, poorly fitted or top-dose-only effect; inactive = flat fitted curve, though single readings scatter.

These compounds were tested on NIH3T3 (assay: Cytotoxic Profiling of Annotated Libraries Using Quantitative High-Throughput Screening (AID 1296008; note: nearly all actives have a fitted effect of over 60% in size)). Conditions: Five cell lines viability, CellTiter-Glo ATP luminescence, 48-72 h; max response: active compounds read low.
Method in brief: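 Cytotoxicity was measured as CellTiter-Glo ATP luminescence, read after 10 min at room temperature. Compound treatment of the cells lasted 48 or 72 hr at 37 degrees Celsius in a qHTS format.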
% is set by controls: 0 for no effect and ±100 for the full control effect; potency is the fitted concentration of half-maximal effect.

Row | Compound | Potency | max response | outcome
1 | COc1c(C)cnc(Cn2cc(C#CCC(C)(C)O)c3c(Cl)nc(N)nc32)c1C | 0.206 µM (active) | – | –
2 | COC(=O)N1CCC(n2ncc3c(N4CCOCC4)nc(-c4ccc(NC(=O)NC5CC5)cc4)nc32)CC1 | 0.651 µM (active) | – | –
3 | CCCCC1CCN(CCCN2C(=O)CCc3ccccc32)CC1 | – | -7.86% (inactive) | –
4 | N#Cc1ccnc(Nc2cc(C3CCN(C4COC4)CC3)cc(N3CCC(F)(F)C3)n2)c1 | 20.9 µM (active) | – | –
5 | CC1(C(=O)Nc2ccc(F)nc2)CCCN1c1nc(Nc2cc(C3CC3)[nH]n2)c2cccn2n1 (configuration not stated) | 4.61 µM (active) | – | –
6 | CN1CCC(NC(=O)c2cc(-c3c(O)cc(O)cc3Oc3ccc([N+](=O)[O-])cc3)on2)CC1 | 5.8 µM (active) | – | –
7 | COC(C)(C)CCn1nc(Nc2c(C)cccc2C)c2cnc(Nc3ccc(OCCN4CCCC4)c(F)c3)nc21 | 0.411 µM (active) | – | –
8 | Cc1cc(-c2nc(-c3ccc(OC(F)(F)F)cc3)no2)nn1Cc1ccnc(N2CCN(C3CC3)CC2)c1 | – | -14.2% (inactive) | –
9 | CC(C)NCCCn1c(Sc2cc3c(cc2I)OCO3)nc2c(N)ncnc21 | 0.291 µM (active) | – | –
10 | CCOC(=O)c1cnc2ccc(-c3cncc(NS(=O)(=O)c4ccccc4)c3)cn12 | 1.16 µM (active) | – | –
11 | CCNC(=O)Nc1ccc(-c2nc3c(c(N4CCOCC4C)n2)CCN(C2COC2)C3)cc1 (configuration not stated) | 2.31 µM (active) | – | –
12 | CN1C(=O)c2sccc2N(C)c2nc(Nc3ccc(S(N)(=O)=O)cc3)ncc21 | 16.6 µM (active) | – | –
13 | CCc1c[nH]c2ncnc(N3CC[C@](N)(CNC(=O)c4ccc(F)cc4F)C3)c12 | – | 4.64% (inactive) | –
14 | COc1ccc(C[C@H]2COC(=O)[C@@H]2Cc2ccc(O[C@@H]3O[C@H](CO)[C@@H](O)[C@H](O)[C@H]3O)c(OC)c2)cc1OC | – | -30.4% (inactive) | –
15 | C=CC(=O)Nc1cccc(Nc2nc(Nc3ccc(NC4CN(CCF)C4)cc3OC)ncc2C(F)(F)F)c1 | 13 µM (active) | – | –
16 | CC1CC(=O)C2=C(C1)C1OC1C1(O)C2C(=O)c2cccc(O)c2C1O (configuration not stated) | – | -27% (inactive) | –

Row | Compound | Potency | max response | outcome
17 | CCc1cc(C(N)=O)ccc1-n1nc(C(C)C)c2c(-n3cnc(-c4cnn(C)c4)c3)ccnc21 | 1.3 µM (active) | – | –
18 | CC[C@@H](C)Nc1cc(C(=O)NC2CC3CCC(C2)N3c2ccc(C(=O)C3CC3)cn2)c(C)cc1C(N)=O (some centres not stated) | 0.206 µM (active) | – | –
19 | O=c1cc(NCCCN[C@@H]2CCOc3c(Br)cc(Br)cc32)[nH]c2ccsc12 | – | 2.02% (inactive) | –
20 | C/C1=C/CCC2=CC(OC2=O)C(C)(C)/C=C/C1=O (configuration not stated) | 4.11 µM (active) | – | –
21 | CCCC1(CCC)CCC2(CCN(CCCN(CC)CC)C2)CC1 | 3.66 µM (active) | – | –
22 | Cc1nc(-c2cn3c(n2)-c2ccc(-c4cnn(C(C)(C)C(N)=O)c4)cc2OCC3)n(C(C)C)n1 | 5.17 µM (active) | – | –
23 | CC(C)(C)c1ccc(C(=O)Nc2cc(Cl)c(Br)cc2C(=O)O)cc1 | – | -19.1% (inactive) | –
24 | C/C1=C\[C@@H](C)C[C@@H](C)[C@@H](Cc2cnco2)OC(=O)/C(C)=C/[C@@H](C)C[C@@H](C)[C@@H](Cc2cnco2)OC1=O | – | -16.6% (inactive) | –
25 | COC1=CC(=O)C[C@@H](C)[C@@]12Oc1c(Cl)c(OC)cc(OC)c1C2=O | – | -50.9% (inactive) | –
26 | Cc1ccccc1C(C(=O)NC1CCCCC1)N(C(=O)Cn1cnc2ccccc21)c1cccc(F)c1 (configuration not stated) | 18.4 µM (active) | – | –
27 | CS(=O)(=O)c1ccc(Oc2cc(F)cc(C#N)c2)c2c1[C@H](O)C(F)(F)C2 | – | -14.9% (inactive) | –
28 | O=C(Cc1cccc(OC(F)(F)F)c1)Nc1ccc(CCCCc2nnc(NC(=O)Cc3ccccn3)s2)nn1 | 26.3 µM (active) | – | –
29 | C#CCCCn1cc(-c2cccc3c2N[C@H](C)CC(=O)N3)cn1 | – | -3.84% (inactive) | –
30 | COc1cc(N2CCC(N3CCN(C)CC3)CC2)ccc1Nc1ncc(Cl)c(Nc2ccccc2P(C)(C)=O)n1 | 1.64 µM (active) | – | –
31 | COc1cc(O)cc(OC2OC(CO)C(O)C(O)C2O)c1 (configuration not stated) | – | – | inactive
32 | COc1cc(N2CCC(O)CC2)ccc1Nc1nc(Nc2ccccc2S(=O)(=O)C(C)C)c2[nH]cnc2n1 | 7.31 µM (active) | – | –
